Sampled rows, rich in hits. Any-hit rate of the full collection: about 3.1%.
SSB-PriA inh – inhibitors of Klebsiella pneumoniae PriA binding to SSB C-terminal tail; AlphaScreen SSBct-PriA binding, biotinylated peptide; inhibition, % at 33 µM; 430,000 tested, 0.6% active; in the data active = inhibition mostly above about 37%, no sharp cut-off; inactive = mostly below about 20%;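 note: plate controls were negative control peptide for no effect and reference peptide for full effect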
Bead autofluor – compound fluorescence in toxin protease inhibitor counterscreen; compound autofluorescence counterscreen, microsphere flow cytometry; active compounds read high; fluorescence intensity (no concentration beside the values); 360,000 tested, 3.1% active; AID 624483; in the data active = fluorescence intensity above about 16000; inconclusive = no clear call, values can overlap the other calls
Anthrax LF prot – anthrax lethal factor protease inhibition; multiplex microsphere protease cleavage assay, LF; AID 588501; P15917; 360,000 tested, 0.12% active; inhibition, % at 10 µM; note: plate controls were buffer without enzyme for full effect and enzyme alone for no effect
BoNT F protease – blocks Botulinum neurotoxin F light chain protease | inhibition, % at 10 µM | 360,000 tested, 0.22% active | Multiplex microsphere protease cleavage assay, flow cytometry; in the data active = inhibition above about 35%, passing the limit was not always enough; inconclusive = no clear call, values can overlap the other calls; note: plate controls were buffer without enzyme for full effect and enzyme alone for no effect
BoNT A protease – blocks Botulinum neurotoxin A light chain protease. inhibition, % at 10 µM. AID 588499. 360,000 tested, 0.17% active. multiplex microsphere protease substrate cleavage, flow cytometry; note: plate controls were buffer without enzyme for full effect and enzyme alone for no effect
* = called active by the depositor. Cut-off read from the data, not from the text of the source, unless noted: active = inhibition above about 30%; inconclusive = no clear call, values can overlap the other calls; inactive = below that.

`Cc1cc(C)c(OCCCCNCc2ccccc2)c(Cl)c1` gave SSB-PriA inh -15, Bead autofluor 21662*, Anthrax LF prot -3, BoNT F protease -21 and BoNT A protease inconclusive.
For CCOc1cccc(-c2c(C(=O)NN=Cc3cccs3)nnn2-c2nonc2N)c1 the results were SSB-PriA inh -2.
For O=C1CSC(c2ccccn2)N1c1ccc(Br)cc1 (stereo not given) the results were SSB-PriA inh 3, Bead autofluor 3410, Anthrax LF prot 2, BoNT F protease 7 and BoNT A protease 0.
COCCN1CSC(=S)N(Cc2ccccc2)C1 was read as SSB-PriA inh -3.
Screening CCOC(=O)CC(=O)CSCC(=O)Nc1ccc(C)cc1 returned SSB-PriA inh 1, Bead autofluor 22826*, Anthrax LF prot 0, BoNT F protease 0 and BoNT A protease 2.
For O=C(c1ccc2c(=O)n(Cc3ccc(Cl)cc3)c(=S)[nH]c2c1)N1CCOCC1 the results were SSB-PriA inh -2, Bead autofluor 5054, Anthrax LF prot -4, BoNT F protease 2 and BoNT A protease 1.
`C/C(=N/NC(=S)NCc1ccco1)c1ccco1` gave SSB-PriA inh 43*.
COc1ccc(CCNC(=O)C2CCN(Cc3nc(-c4cccc(Cl)c4)oc3C)CC2)cc1OC was read as SSB-PriA inh 0, Bead autofluor 6376, Anthrax LF prot -3, BoNT F protease -4 and BoNT A protease -1.
O=C(Cc1cccs1)N1CCC(n2ccnn2)C1 (stereo not given) was read as SSB-PriA inh 0.
Screening O=c1c2ccccc2[nH]c(=S)n1Cc1ccc2c(c1)OCO2 returned SSB-PriA inh 1, Bead autofluor 4052, Anthrax LF prot 3, BoNT F protease 0 and BoNT A protease -1.
`C=CCn1c(C(CCC(C)C)CC(C)(C)O)n[nH]c1=S` (stereo not given) gave SSB-PriA inh 2, Bead autofluor 24772*, Anthrax LF prot 0, BoNT F protease -6 and BoNT A protease -4.
For O=C(NC(=S)NCCN1CCOCC1)c1cccc(Cl)c1 the results were SSB-PriA inh -24, Bead autofluor 22268*, Anthrax LF prot 1, BoNT F protease -2 and BoNT A protease -1.
`Cc1ccc(S(=O)(=O)N2CCCC2C(=O)O)s1` (stereo not given) gave SSB-PriA inh -10, Bead autofluor 24047*, Anthrax LF prot 0, BoNT F protease -4 and BoNT A protease -2.
Screening CCOC(=O)c1sc(Nc2ccccn2)nc1C returned SSB-PriA inh 0.
Screening FC(F)(F)c1nc(N2CCOCC2)c2ccccc2n1 returned SSB-PriA inh -29.
For CC(C)COCc1ccc(O)c2ncccc12 the results were SSB-PriA inh 84*, Bead autofluor 4414, Anthrax LF prot -4, BoNT F protease -8 and BoNT A protease -3.
For Cc1ccc(C)c(S(=O)(=O)c2nnn3c2nc(N2CCc4ccccc42)c2ccccc23)c1 the results were SSB-PriA inh -8.
COCCNC(=O)CN(Cc1ccc(Cl)cc1)S(C)(=O)=O was read as SSB-PriA inh -20, Bead autofluor 20349*, Anthrax LF prot 0, BoNT F protease 0 and BoNT A protease 1.
O=C(Nc1ccc(N2CCN(C(=O)c3ccccc3)CC2)c(Cl)c1)c1ccc(Br)o1 was read as SSB-PriA inh 4, Bead autofluor 23206*, Anthrax LF prot -6, BoNT F protease -3 and BoNT A protease -1.
Screening COc1ccc(C)cc1NC(=O)c1nnn(Cc2ccc(Br)cc2F)c1N returned SSB-PriA inh -10.
For Fc1ccc(NC(=S)N/N=C/c2cccc(Br)c2)c(F)c1 the results were Bead autofluor 20663*, Anthrax LF prot 0, BoNT F protease -4 and BoNT A protease inconclusive.
For O=C(Nc1nc(-c2ccc(Br)s2)cs1)Nc1ccccc1F the results were SSB-PriA inh -13.
Screening COc1ccc(OC)c(Nc2nc(CC(=O)Nc3ccc4c(c3)OCCO4)cs2)c1 returned SSB-PriA inh 33*.
Screening CC(C)CCSc1nc(N2CCOCC2)c2c(c1C#N)CC(C)(C)OC2 returned SSB-PriA inh 4, Bead autofluor 19440*, Anthrax LF prot -11, BoNT F protease 4 and BoNT A protease 4.
Screening CCc1c(C)sc(NC(=O)Cn2nc(C(F)(F)F)c3c2CCCC3)c1C#N returned SSB-PriA inh 0, Bead autofluor 22610*, Anthrax LF prot 1, BoNT F protease 3 and BoNT A protease 2.
Screening O=C(Nc1ccc(F)cc1)NC1(C(=O)NCc2ccco2)CCCCC1 returned SSB-PriA inh -3, Bead autofluor 16458*, Anthrax LF prot -6, BoNT F protease -2 and BoNT A protease 0.
For O=C(O)C1C2C=CC(O2)C1C(=O)Nc1ccc(S(=O)(=O)Nc2ccccc2)cc1 (stereo not given) the results were SSB-PriA inh 1, Bead autofluor 21995*, Anthrax LF prot 0, BoNT F protease 2 and BoNT A protease 4.
`O=C(CCn1c(=O)sc2ccccc21)NCCC1=CCCCC1` gave SSB-PriA inh -8, Bead autofluor 8020, Anthrax LF prot -2, BoNT F protease -4 and BoNT A protease -1.
`O=C(OCc1nc2ccccc2s1)c1ccc(C(=O)OCc2nc3ccccc3s2)s1` gave SSB-PriA inh -6.
For Cc1ccc(S(=O)(=O)NCc2ccc3c(c2)cc(C)n3C)cc1 the results were SSB-PriA inh 26, Bead autofluor 1200, Anthrax LF prot -74, BoNT F protease -110 and BoNT A protease 81*.
Screening COc1cccc(N=C(N)N=C(N)N)c1 returned SSB-PriA inh -2, Bead autofluor inconclusive, Anthrax LF prot -13, BoNT F protease inconclusive and BoNT A protease -4.
Screening CC(C)C(=O)Nc1ccc(NC(=O)c2cc3ccccc3o2)cc1 returned SSB-PriA inh -1, Bead autofluor 22449*, Anthrax LF prot -3, BoNT F protease -5 and BoNT A protease -2.
C/C(=N\S(=O)(=O)c1ccc(C)cc1)N1CCN(S(=O)(=O)c2ccccc2)C1C(C)C (stereo not given) was read as Bead autofluor 22111*, Anthrax LF prot 3, BoNT F protease 2 and BoNT A protease 1.
CC1(C(=O)O)CCC(C(=O)NC2CCCCC2)C1(C)C (stereo not given) was read as SSB-PriA inh -2, Bead autofluor 5706, Anthrax LF prot 1, BoNT F protease 13 and BoNT A protease 1.
`Cc1nc(N2CCCC2)nc(C)c1NC(=O)Cc1ccc(F)cc1` gave SSB-PriA inh 0.
Screening CC(C)(C)C(=O)OCc1cn(-c2ccc(Cl)cc2)nn1 returned SSB-PriA inh -22, Bead autofluor 19456*, Anthrax LF prot -5, BoNT F protease 0 and BoNT A protease inconclusive.
Cc1n[nH]c(=O)nc1NC(C)c1ccccc1 (stereo not given) was read as SSB-PriA inh -10, Bead autofluor 22579*, Anthrax LF prot 2, BoNT F protease 2 and BoNT A protease 3.
Screening O=C(NCc1ccccn1)c1ccc(Br)s1 returned SSB-PriA inh 18, Bead autofluor 17043*, Anthrax LF prot -10, BoNT F protease -9 and BoNT A protease -5.
Screening Cc1nc(SCC(=O)Nc2ccccc2)c2oc3ccccc3c2n1 returned SSB-PriA inh -15, Bead autofluor 2772, Anthrax LF prot -1, BoNT F protease 3 and BoNT A protease 0.
Screening COc1cc(C(C(=O)NC2CCCCC2)N(Cc2cccs2)C(=O)Cc2c[nH]c3ccccc23)cc(OC)c1OC (stereo not given) returned SSB-PriA inh 2, Bead autofluor 23578*, Anthrax LF prot -2, BoNT F protease -4 and BoNT A protease -3.
For c1ccc(Cc2nnc3sc(-c4cccnc4)nn23)cc1 the results were SSB-PriA inh 2, Bead autofluor 16689*, Anthrax LF prot -6, BoNT F protease -5 and BoNT A protease -1.
O=C(Nc1ccc2oc(-c3ccccc3)nc2c1)C1CCCO1 (stereo not given) was read as SSB-PriA inh -3, Bead autofluor 2092, Anthrax LF prot -2, BoNT F protease -30 and BoNT A protease -2.
O=S(=O)(Cc1ccccc1F)NCC(c1ccsc1)N1CCc2ccccc2C1 (stereo not given) was read as SSB-PriA inh -6.
For O=C1/C(=C/c2ccncc2)Oc2c1ccc1c2CN(Cc2ccc3c(c2)OCO3)CO1 the results were SSB-PriA inh -5.
`CC(=NNC(=S)N1CCN(c2ccccn2)CC1)c1nccs1` gave SSB-PriA inh 92*, Bead autofluor 3551, Anthrax LF prot 31*, BoNT F protease 30 and BoNT A protease 16.
CCOC(=O)/C(C#N)=C/c1cc2ccccc2nc1N1CCCCC1 was read as SSB-PriA inh -40, Bead autofluor 2550, Anthrax LF prot 12, BoNT F protease 10 and BoNT A protease 31*.
